About 83,000 compounds went through this panel and 20% of them were active in at least one assay; those are over-represented in the sample as a whole.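 Interpretation: 100, growth as untreated; towards 0, rising growth inhibition; 0, no net growth; 0 to -100, cell death. Compounds scoring below 10 were considered active.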 Unmarked numbers belong to inactive results. The source made the active and inactive calls.

This assay has as its system MDA-MB-468 breast. As to the kind of experiment: NCI-60 one-dose screen, 48 h (100 = growth as untreated, 0 = no growth, -100 = all killed). Conditions: 10 µM unless noted.
`OB1OCc2cc(/C=C/c3cccc(C(F)(F)F)c3)ccc21`: the growth was 5.08% (active). Under `C[C@@H](O)[C@H]1C(=O)N2C(C(=O)O)=C(SCCN=CN)C[C@H]12` stands -48.1% (active); under `NC(=O)c1cc(-c2ccc3ncnc(N4CCc5cc(F)c(Cl)cc54)c3c2)cnc1N`, -35.3% (active). As to `O=c1[nH][n+](-c2ccc(Cl)cc2)no1`, the growth was 93.2%.

As for `O=C(Nc1nc(-c2ccccc2Cl)cs1)c1cc(-c2ccccc2)nc2ccc(Cl)cc12`, the growth was 90.9%.

For `COc1cc(/C=C/C(=O)c2ccc(O)c(CN3CCN(c4cc5c(cc4F)c(=O)c(C(=O)O)cn5C4CC4)CC3)c2)cc(OC)c1OC`, the growth is 6.61% (active). For the molecule `CCN1CCN(c2cc(C(=O)Nc3nc4ccc(Oc5ccnc(C(=O)NC)c5)cc4s3)cc(C(F)(F)F)c2)CC1`, the growth is 43.3%. In the case of `Oc1c(C(Nc2ccccc2)c2ccccc2)ccc2cccnc12` (stereo not given) it was 17.8%; in that of `CN1CCN(CC(=O)Nc2ccc3ncnc(Nc4ccc(Oc5cccc(C(F)(F)F)c5)c(Cl)c4)c3c2)CC1`, -61.3% (active). In the case of `Nc1ccc(Oc2ccccc2)c(Cl)c1` it was 92.1%. As to `CCN1C(=O)N(c2ccccc2)C2NC(=S)N(/N=C/C=C/c3ccccc3OC)C21` (stereo not given), the growth was 2.35% (active). For `CCn1cc(C(=O)NN=C2CCCC2)c(=O)c2ccc(C)nc21`, the growth was 91.8%. In the case of `O=C1CC(=O)N(c2ccccc2)O1`, the growth is 105%.

`Cc1oc2ncnc(Nc3ccccc3)c2c1C(=O)NCCO`: the growth was 109%. On to `COc1cc(OC)cc(C(=O)Nc2cc(-c3cccnc3)nc(NCCCN3CCOCC3)n2)c1`, for which the growth was 83.2%. Turning to `Nc1nc(N)c(-c2ccc(Cl)cc2)c(/C=C/c2ccc([N+](=O)[O-])cc2)n1`, the growth is 64.7%. Under `O=C1c2cccc3cccc(c23)C(=O)N1Nc1nc(N2CCOCC2)nc(N2CCN(c3ccccc3)CC2)n1` stands -15.8% (active); under `Cc1onc(-c2ccccc2Cl)c1C(=O)Cl`, 104%. With `CCc1ccc(C2=C/C(=C/c3ccc(Cl)cc3)C(=O)N2CCc2ccc(S(N)(=O)=O)cc2)cc1`, the growth was 13.5%. On to `COc1ccc(O)c(N=Nc2nccs2)c1`, for which the growth is 17.5%. Regarding `Cc1cccc(C)c1-c1cc(Cc2ccc(Cl)cc2)c(=O)[nH]n1`, the growth is 96.9%. Consider `O=C1CC(=O)N(C(=O)c2nn(-c3ccc(Cl)cc3)cc2O)N1`, for which the growth was 62.4%. Take `O=C(/C=C/c1cccc(C(F)(F)F)c1)Nc1cccc(C(F)(F)F)c1`: the growth was 55.6%.

Consider `Cc1ccc(C(=O)/C=C/c2ccccc2)s1`, for which the growth is 89.7%. In the case of `CC1(C)CC(=O)c2cc3c(N)c(C(=O)Nc4ccc(Cl)cc4)sc3nc2C1` it was 110%.

In the case of `CCSc1nc(Nc2ccc(S(=O)(=O)Nc3ccon3)cc2)c(C#N)c(-c2cccc(Br)c2)n1`, the growth is 85.1%.

As for `COc1ccc(Cn2cc3c(c2-c2ccccc2)CCCc2cnoc2-3)cc1`, the growth was 47.7%. With `C=C[C@@H]1C[C@H](O)Cc2ccccc2N1`, the growth was 123%.

Turning to `C=CC(=O)Nc1ccc2ncnc(Nc3cccc(NS(=O)(=O)CCC)c3Cl)c2c1`, the growth is -31.9% (active). With `COc1cc(-c2cc(/C=C/C(C)=O)[nH]n2)cc(OC)c1OC`, the growth is 54.5%. In the case of `COC(=O)c1nc(-c2ccccc2)oc1S(=O)(=O)NCC(c1ccc(Cl)cc1)N1CCCCC1` (stereo not given), the growth was 37%. `Cc1ccc2[nH]c(=O)c3c(c2c1)OC(N)=C(C#N)C31C(=O)c2cccc3cccc1c23` (stereo not given): the growth is 95.1%. Consider `COC(=O)/C=C1/SC(=Nc2ccc(C(F)(F)F)cc2)N(CCc2c[nH]c3ccc(O)cc23)C1=O`, for which the growth was 8.44% (active). For the molecule `Cc1cc(N2CCOCC2)nc(N(CCNc2ccnc3cc(Cl)ccc23)Cc2ccco2)n1`, the growth is 23.5%.

With `COc1ccc2c(c1)Nc1ccccc1S2`, the growth was 104%. `O=C(CSc1nnc(-c2ccc(Cl)cc2)n1-c1ccccc1)Nc1cccc(F)c1`: the growth is 17.2%.

For the molecule `O=C(CSc1nnc(-c2ccc(Cl)cc2)o1)Nc1ccc(C(=O)/C=C/c2ccc(Cl)cc2)cc1`, the growth is 116%. On to `COc1ccc2c(c1)sc1nc(-c3ccccc3)c(-c3cccnc3)n12`, for which the growth was 90.1%. Take `CC(=O)N(C(C)=O)c1ccc(C)cc1`: the growth was 98.9%.

For `O=C1Nc2ccccc2/C1=C/c1cccs1`, the growth was -20.2% (active).

The values above are taken from PubChem BioAssay (NCI).
